Screening results as filed in PubChem BioAssay.
Sampled rows, rich in hits. Any-hit rate of the full collection: about 1.3%.
EBV gp42 inh – blocks Epstein-Barr virus glycoprotein 42 binding; Q1HVG2; Fluorescence polarization binding assay, mP read-out; inhibition, % (tested at 21.74 µM); 220,000 tested, 0.42% active; AID 1085; in the data active means inhibition above about 50%
Target sequence (Q1HVG2 whole entry, looked up): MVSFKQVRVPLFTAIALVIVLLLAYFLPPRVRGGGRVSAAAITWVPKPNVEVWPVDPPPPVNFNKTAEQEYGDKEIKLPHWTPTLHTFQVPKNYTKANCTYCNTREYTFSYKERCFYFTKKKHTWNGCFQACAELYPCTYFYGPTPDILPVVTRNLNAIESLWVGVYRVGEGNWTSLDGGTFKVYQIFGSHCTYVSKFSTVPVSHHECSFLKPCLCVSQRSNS
BCLXL inh – inhibitors of human Bcl-xL; Q07817; inhibition, % at 10.9 µM; GST-Bcl-xL / FITC-Bim BH3 peptide fluorescence polarization; 320,000 tested, 0.7% active;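 active means inhibition above the mean of all tested compounds plus 3 SD, cutoff set per campaign, cut at about 30% in these data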;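 further: inhibitors lower millipolarization by displacing the labeled peptide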
MCL1 BIM primary – disrupts human MCL1 binding to BIM-BH3 peptide; inhibition, % at 10.9 µM; GST-MCL1 / FITC-Bim-BH3 fluorescence polarization; Q07820; 320,000 tested, 0.68% active;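 active means inhibition above the mean inhibition of all tested compounds plus 3 SD, set per campaign, cut at about 40% in these data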;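 further: higher means more loss of mP so more displacement of Bim peptide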
Target sequence (Q07820 whole entry, looked up): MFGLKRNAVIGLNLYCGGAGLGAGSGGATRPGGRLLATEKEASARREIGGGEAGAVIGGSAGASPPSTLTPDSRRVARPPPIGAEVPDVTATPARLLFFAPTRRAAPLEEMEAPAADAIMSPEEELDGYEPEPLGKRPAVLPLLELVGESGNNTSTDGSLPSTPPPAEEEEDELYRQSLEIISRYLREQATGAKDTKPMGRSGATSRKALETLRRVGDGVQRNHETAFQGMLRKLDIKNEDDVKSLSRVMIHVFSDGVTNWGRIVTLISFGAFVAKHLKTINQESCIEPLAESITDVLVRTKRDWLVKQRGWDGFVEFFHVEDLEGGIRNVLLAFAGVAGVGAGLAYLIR
GLD-1 RNA inh – GLD-1-TGE RNA interaction inhibition (C. elegans); purified GLD-1 + fluorescein TGE RNA, fluorescence polarization; inhibition, % at 5.96 µM; 320,000 tested, 0.44% active;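 active means percent inhibition above a per-plate cutoff, the plate mean of test compounds plus 3 SD, cut at about 30% in these data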
MEX-5 binding – C. elegans MEX-5 TCR-2 RNA binding activity; Q9XUB2; MEX-5/FITC-TCR2 RNA binding, fluorescence polarization; stronger effect = lower value; activity score (negative = inhibition of binding), % at 10 µM; 300,000 tested, 0.38% active; AID 1832;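 active means inhibition past about -25% in most replicates, and total fluorescence under double the plate's negative control median, limit read from the data; inconclusive means replicates evenly split on the limit, or fluorescence at least double controls; inactive means too little inhibition in most replicates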
A number is an active result.

Cc1nc2c3ccccc3nc(NNC(=O)CCC(=O)NC(C)C)n2n1 was read as EBV gp42 inh inactive, BCLXL inh inactive, MCL1 BIM primary inactive, GLD-1 RNA inh inactive and MEX-5 binding -41.5.
Screening Cc1ccc2[nH]c(=O)c3cc(C(=O)NCC4CCCO4)sc3c2c1 (centres undefined) returned EBV gp42 inh inactive, BCLXL inh inactive, MCL1 BIM primary inactive, GLD-1 RNA inh inactive and MEX-5 binding inactive.
For COC(=O)C1=C(C)NC2=C(C(=O)CC(C)(C)C2)C1c1cnn(C)c1C (centres undefined) the results were EBV gp42 inh inactive, BCLXL inh inactive, MCL1 BIM primary inactive, GLD-1 RNA inh inactive and MEX-5 binding inactive.
`CC(=O)Oc1cc2c3c(c1)/C(=C1/SC(=S)NC1=O)C(=O)N3C(C)(C)C=C2C` gave EBV gp42 inh inactive, BCLXL inh 50, MCL1 BIM primary inactive, GLD-1 RNA inh inactive and MEX-5 binding inactive.
O=C(NCc1cccc(F)c1)c1cccc2c1C(=O)c1ccc(N3CCC(Cc4ccccc4)CC3)cc1S2(=O)=O was read as GLD-1 RNA inh 137.
`CC(OC(=O)c1nsc(Cl)c1Cl)C(=O)NCCc1ccccc1` (centres undefined) gave BCLXL inh inactive, MCL1 BIM primary inactive, GLD-1 RNA inh inactive and MEX-5 binding inactive.
For CC1CCCN(c2nc3ccccc3nc2C(C#N)C(=O)OC2CCCCC2)C1 (centres undefined) the results were EBV gp42 inh inactive.
For CC(=O)[C@H]1[C@@H]2C(=O)N(c3cccc(Cl)c3)C(=O)[C@@H]2[C@H]2c3ccccc3C=CN21 the results were EBV gp42 inh inactive, BCLXL inh 61.1, MCL1 BIM primary 51.3, GLD-1 RNA inh 34.5 and MEX-5 binding inactive.
Screening O=C(c1cc(Cl)ccc1O)N1CCN(S(=O)(=O)c2cccs2)CC1 returned BCLXL inh inactive, MCL1 BIM primary inactive, GLD-1 RNA inh inactive and MEX-5 binding inactive.
COc1ccc(-n2cc(CNCc3cnc4ccccn34)c(-c3cccc(F)c3)n2)cc1 was read as EBV gp42 inh inactive, BCLXL inh inactive, MCL1 BIM primary inactive, GLD-1 RNA inh inactive and MEX-5 binding -37.
N#Cc1c(-c2ccccc2)cc(-c2cccs2)nc1SCC(=O)O was read as BCLXL inh inactive, MCL1 BIM primary inactive, GLD-1 RNA inh inactive and MEX-5 binding inactive.
For CCOc1ccc2[nH]c3ncccc3c(=O)c2c1 the results were BCLXL inh 41.8, MCL1 BIM primary 51.7, GLD-1 RNA inh inactive and MEX-5 binding inactive.
Cc1cc(C)nc(NN2C(=O)C=CC2=O)n1 was read as BCLXL inh inactive, MCL1 BIM primary inactive, GLD-1 RNA inh inactive and MEX-5 binding -29.
Screening CCCCCn1c(N)c(-c2nc3ccccc3o2)c2c([N+](=O)[O-])nn(CC)c(=O)c21 returned EBV gp42 inh 55, BCLXL inh inactive, MCL1 BIM primary inactive, GLD-1 RNA inh inactive and MEX-5 binding inactive.
`Nc1ccccc1C(=O)NNC(=O)C(=O)/C=C(\O)c1ccccc1` gave EBV gp42 inh inactive, BCLXL inh inactive, MCL1 BIM primary inactive, GLD-1 RNA inh inactive and MEX-5 binding inactive.
CC(=O)CSc1nc2cc3c(cc2cc1C#N)OCCO3 was read as EBV gp42 inh inactive, BCLXL inh 34, MCL1 BIM primary 42, GLD-1 RNA inh inactive and MEX-5 binding inactive.
Screening COc1ccc(C2CC(c3cccs3)=NN2c2ccc(C=O)cc2)cc1 (centres undefined) returned EBV gp42 inh inactive, BCLXL inh inactive, MCL1 BIM primary inactive, GLD-1 RNA inh inactive and MEX-5 binding -47.
`COc1ccc(CCNC(=O)c2nnn(CC(=O)Nc3cccc(F)c3)c2N)cc1OC` gave EBV gp42 inh inactive, BCLXL inh inactive, MCL1 BIM primary inactive, GLD-1 RNA inh inactive and MEX-5 binding inactive.
Screening COc1ccc(NC(=O)c2nc3nccc(C)n3n2)cn1 returned EBV gp42 inh inactive, BCLXL inh 34.0, MCL1 BIM primary inactive, GLD-1 RNA inh inactive and MEX-5 binding inactive.
Screening COc1ccc(C(=O)COC(=O)CCc2nc3ccccc3[nH]c2=O)cc1Br returned EBV gp42 inh inactive, BCLXL inh inactive, MCL1 BIM primary inactive, GLD-1 RNA inh inactive and MEX-5 binding inactive.
CCOC(=O)C1(CCOc2ccccc2)CCN(Cc2ccc3nonc3c2)CC1 was read as EBV gp42 inh inactive, BCLXL inh inactive, MCL1 BIM primary inactive, GLD-1 RNA inh inactive and MEX-5 binding inactive.
`CC1=C/C(=C\c2ccc3c(c2)OCO3)C(=O)S1` gave EBV gp42 inh inactive, BCLXL inh inactive, MCL1 BIM primary inactive, GLD-1 RNA inh inactive and MEX-5 binding inactive.
Screening CCCn1c(=C(C#N)C#N)s/c(=C2\C=Cc3ccccc3N2CC)c1=O returned EBV gp42 inh 53.0.
Screening CC1CC(C)CN(C(=O)Cn2nnc(-c3ccccc3)n2)C1 (centres undefined) returned BCLXL inh inactive, MCL1 BIM primary inactive, GLD-1 RNA inh inactive and MEX-5 binding inactive.
For Nc1ccccc1C(=O)Nc1cccc2ccccc12 the results were MEX-5 binding inactive.
COc1ccc(NC(=O)Nc2ccc(OCc3ccccc3)cc2)cn1 was read as MEX-5 binding -37.
Screening Cc1ccc(C(=O)Nc2nc(-c3ccccn3)cs2)cc1S(=O)(=O)N1CCOCC1 returned BCLXL inh inactive, MCL1 BIM primary inactive and GLD-1 RNA inh inactive.
For CN1CCN(S(=O)(=O)c2cccc(C(=O)Oc3ccccc3Cl)c2)CC1 the results were BCLXL inh inactive, MCL1 BIM primary inactive, GLD-1 RNA inh inactive and MEX-5 binding inactive.
For COc1cc(OC)cc(C(=O)Nc2cccc(N3CCCC3)c2)c1 the results were EBV gp42 inh inactive, BCLXL inh inactive, MCL1 BIM primary inactive, GLD-1 RNA inh inactive and MEX-5 binding inactive.
Screening CC(C)N(CCCNC(=O)Cn1c(=O)c2cccn2c2ccc(F)cc21)Cc1ccccc1 returned BCLXL inh inactive, MCL1 BIM primary inactive, GLD-1 RNA inh inactive and MEX-5 binding inactive.
CCOc1ccc(N2C(=O)S/C(=C\c3cccn3C)C2=O)cc1 was read as EBV gp42 inh inactive, BCLXL inh inactive, MCL1 BIM primary inactive, GLD-1 RNA inh inactive and MEX-5 binding -30.
Cc1ccc(-c2nc(N=Nc3ccc(O)cc3)n[nH]2)cc1 was read as EBV gp42 inh inactive, BCLXL inh inactive, MCL1 BIM primary inactive, GLD-1 RNA inh inactive and MEX-5 binding inactive.
Screening O=C(COc1ccccc1F)NCC(c1ccc(F)cc1)N1CCOCC1 (centres undefined) returned BCLXL inh inactive, MCL1 BIM primary inactive and GLD-1 RNA inh inactive.
CC(C)CN1C(=O)N(c2ccc(Cl)cc2)C(C)(O)CC1(C)C (centres undefined) was read as BCLXL inh inactive, MCL1 BIM primary inactive, GLD-1 RNA inh inactive and MEX-5 binding inactive.
